Here are results for 18 compounds from PubChem BioAssay (Tox21).

The assay in a line: p53 small molecule agonists, cell-based qHTS assay with human liver microsomes (AID 1963577).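 Further: p53 response element beta-lactamase reporter cells with liver microsomes plus NADPH.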 In outline:
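With metabolic activation: human liver microsomes (0.5 mg/mL final) plus NADPH (0.5 mg/mL final) added alongside compounds to p53RE-bla cells; 16 h 37 C exposure; beta-lactamase read by LiveBLAzer fluorescence.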
On the technique in general: Quantitative high-throughput screening tests each substance at several concentrations.

Molecules are shown by their SMILES. Results filed as inconclusive are left out. Entries that show only a call come without a potency. Active and inactive are the calls of the source. The call rests on the fitted dose curve.

As to `O=[N+]([O-])c1cc(C2CCCCC2)c(O)c([N+](=O)[O-])c1`, the Potency result was “inactive”.
The same measure for `Nc1nc(N)c2nc(CNc3ccc(C(=O)N[C@@H](CCC(=O)O)C(=O)O)cc3)cnc2n1`: “inactive”.
The same measure for `O=C(O)Cc1cc(I)c(Oc2cc(I)c(O)c(I)c2)c(I)c1`: “inactive”.
The same measure for `CNC(=S)NN`: “inactive”.
As to `O=C(Nc1ccc(Cl)c(Cl)c1)c1cc(Cl)cc(Cl)c1O`, the Potency entry was “inactive”.
Regarding `CC(=O)OC(OC(C)=O)c1ccc([N+](=O)[O-])o1`, the Potency entry is “inactive”.
As to `CC(=O)NCCCS(=O)(=O)O`, the Potency entry was “inactive”.
With `CCN1CCN(C(=O)N[C@@H](C(=O)N[C@@H]2C(=O)N3C(C(=O)O)=C(CSc4nnnn4C)CS[C@H]23)c2ccc(O)cc2)C(=O)C1=O`, the Potency entry was “inactive”.
The same measure for `C=COCCOCCOC=C`: “inactive”; for `CC=O`: “inactive”.
`CNCC(O)c1ccc(O)c(O)c1` (stereo not drawn): the Potency result was “inactive”.
The same measure for `C/C(=C\c1ccc(C(=O)O)cc1)c1ccc2c(c1)C(C)(C)CCC2(C)C`: “inactive”; for `CC(C)(C)c1cc(O)c(C(C)(C)C)cc1O`: “inactive”; for `COC(=O)Nc1nc2ccc(C(=O)C3CC3)cc2[nH]1`: “inactive”.
Consider `CCCOc1sc(C(=O)N2CCC(c3cc(CN)ccc3F)CC2)c(C)c1Br`, for which the Potency result was “inactive”.
`O=C(Cl)c1ccc(F)c(Cl)c1`: the Potency result is “inactive”.
`Cc1ccc(S(=O)(=O)C(I)I)cc1`: the Potency entry was “inactive”.
As for `CCCC/C=C/C=C\C=O`, the Potency entry is “inactive”.
